The source made the active and inactive calls. How the source made its calls: active means hit-call score of the fitted dose curve at least 0.9, where 1 is the maximum; inactive means score below 0.9.
Legend:
Conditions in all cases: mRNA level, 48 h; actives raise or lower the signal
[1] = read-out: Forkhead box O1 (FOXO1), FOXO1 (gene 2308); experiment: LTEA_HepaRG_FOXO1: Life Technologies and Expression Analysis (LTEA) Assay for Forkhead box O1 (FOXO1) using HepaRG (AID 2283456)
In short: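 Using one lot of HepaRG hepatic cells kept in 0.5% DMSO, the team applied test chemicals in duplicate, half-log dilutions from 100 uM, for 48 h. Expression, normalised to ACTB/GAPDH/POLR2A, was compared with vehicle in either direction.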

[2] = read-out: growth arrest and DNA damage 45 (GADD45A), GADD45A (gene 1647); experiment: LTEA_HepaRG_GADD45A: Life Technologies and Expression Analysis (LTEA) Assay for growth arrest and DNA damage 45 (GADD45A) using HepaRG (AID 2283458)
In short: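 GADD45A expression was measured by TaqMan qRT-PCR against three housekeeping genes (ACTB, GAPDH, POLR2A) after 48 h treatment of HepaRG cells. Eight-point half-log series up to 100 uM in 0.5% DMSO, run in duplicate.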

[3] = read-out: Forkhead box O3 (FOXO3), FOXO3 (gene 2309); experiment: LTEA_HepaRG_FOXO3: Life Technologies and Expression Analysis (LTEA) Assay for Forkhead box O3 (FOXO3) using HepaRG (AID 2283459)
In short: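 Gene-expression endpoint: FOXO3 transcript level by qRT-PCR in HepaRG cultures treated 48 h with chemicals up to 100 uM (half-log, 0.5% DMSO vehicle).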

[4] = read-out: ABC Transporter (ABCB1), ABCB1 (gene 5243); experiment: LTEA_HepaRG_ABCB1: Life Technologies and Expression Analysis (LTEA) Assay for ABC Transporter (ABCB1) using HepaRG (AID 2283460)
In short: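 Human liver HepaRG line treated 48 h with up to 100 uM compound (eight half-log points, 0.5% DMSO); ABCB1 mRNA change fitted bidirectionally against DMSO controls.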

[5] = read-out: growth arrest and DNA damage 45 (GADD45B), GADD45B (gene 4616); experiment: LTEA_HepaRG_GADD45B: Life Technologies and Expression Analysis (LTEA) Assay for growth arrest and DNA damage 45 (GADD45B) using HepaRG (AID 2283461)
In short: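 HepaRG, ~100,000 cells/well, 48 h plating; serum-free induction medium; cpd 100 uM top, half-log x8, 0.5% DMSO, duplicate, 48 h; lysis in RLT, RNA isolation, qRT-PCR; norm ACTB/GAPDH/POLR2A; bidirectional fit vs DMSO.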

[6] = read-out: ABC Transporter (ABCC3), ABCC3 (gene 8714); experiment: LTEA_HepaRG_ABCC3: Life Technologies and Expression Analysis (LTEA) Assay for ABC Transporter (ABCC3) using HepaRG (AID 2283462)
In short: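 Human HepaRG, 48 h dosing, 8-pt half-log series from 100 uM, 0.5% DMSO vehicle, duplicates. ABCC3 mRNA by TaqMan qRT-PCR, housekeeping-normalized; bidirectional curve fit vs DMSO.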

[7] = read-out: ABC Transporter (ABCB11), ABCB11 (gene 8647); experiment: LTEA_HepaRG_ABCB11: Life Technologies and Expression Analysis (LTEA) Assay for ABC Transporter (ABCB11) using HepaRG (AID 2283463)
In short: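 Using HepaRG cultures held in 0.5% DMSO, chemicals were tested at half-log dilutions from 100 uM for 48 h. Induction or suppression of ABCB11 mRNA, normalized to ACTB, GAPDH and POLR2A, was fitted bidirectionally against vehicle.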

[8] = read-out: ABC Transporter (ABCC2), ABCC2 (gene 1244); experiment: LTEA_HepaRG_ABCC2: Life Technologies and Expression Analysis (LTEA) Assay for ABC Transporter (ABCC2) using HepaRG (AID 2283464)
In short: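 HepaRG, 48 h post-plating; serum-free induction medium; cpd 8-pt, 100 uM top, half-log, 0.5% DMSO, duplicate, 48 h. Readout: ABCC2 mRNA by qRT-PCR, norm. ACTB/GAPDH/POLR2A. Bidirectional fit vs DMSO baseline.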

[9] = read-out: Broad substrate specificity ATP-binding cassette transporter ABCG2 (Homo sapiens) (UniProt Q9UNQ0); experiment: LTEA_HepaRG_ABCG2: Life Technologies and Expression Analysis (LTEA) Assay for ABC Transporter (ABCG2) using HepaRG (AID 2283465)
In short: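 Gene expression of ABCG2 in HepaRG liver cells is quantified by qRT-PCR following 48 h exposure across an eight-point series topping at 100 uM. Values come from bidirectional fitting relative to DMSO vehicle.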

[10] = read-out: ATP-citrate lyase (ACLY), ACLY (gene 47); experiment: LTEA_HepaRG_ACLY: Life Technologies and Expression Analysis (LTEA) Assay for ATP-citrate lyase (ACLY) using HepaRG (AID 2283466)
In short: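 ACLY expression changes in human HepaRG liver cells are quantified by qRT-PCR after 48 h exposure to test chemicals (maximum 100 uM, half-log steps). Values are fitted in both directions relative to 0.5% DMSO vehicle.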

[11] = read-out: Peroxisomal acyl-coenzyme A oxidase 1 (ACOX1) gene, ACOX1 (gene 51); experiment: LTEA_HepaRG_ACOX1: Life Technologies and Expression Analysis (LTEA) Assay for Peroxisomal acyl-coenzyme A oxidase 1 (ACOX1) gene using HepaRG (AID 2283467)
In short: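 Human HepaRG hepatic cultures, 48 h treatment with test chemicals up to 100 uM. ACOX1 expression read by qRT-PCR relative to 0.5% DMSO vehicle.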

[12] = read-out: Alkaline Phosphatase, Placental (ALPP) gene, ALPP (gene 250); experiment: LTEA_HepaRG_ALPP: Life Technologies and Expression Analysis (LTEA) Assay for Alkaline Phosphatase, Placental (ALPP) gene using HepaRG (AID 2283468);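 on AC50: differentiated human HepaRG liver cells in serum-free induction medium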
In short: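 HepaRG, 48 h plating then 48 h dosing, serum-free induction medium, 0.5% DMSO. 8 conc, half-log, max 100 uM, duplicates. Endpoint: ALPP transcript by qRT-PCR, housekeeping-normalized; gain or loss fitted vs DMSO.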

[13] = read-out: Bcl-2 (BAD) gene, BAD (gene 572); experiment: LTEA_HepaRG_BAD: Life Technologies and Expression Analysis (LTEA) Assay for Bcl-2 (BAD) gene using HepaRG (AID 2283469)
In short: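 Activity values reflect up- or down-regulation of BAD mRNA in human HepaRG hepatic cells treated 48 h in serum-free medium, with eight-point half-log dosing capped at 100 uM and 0.5% DMSO vehicle.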

[14] = read-out: Bcl-2 (BAX) gene, BAX (gene 581); experiment: LTEA_HepaRG_BAX: Life Technologies and Expression Analysis (LTEA) Assay for Bcl-2 (BAX) gene using HepaRG (AID 2283470)
In short: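 Gene expression measured by Fluidigm qRT-PCR with three housekeeping genes for normalisation. HepaRG cells, plated 48 h beforehand, treated 48 h at up to 100 uM (8-point, half-log) in 0.5% DMSO. Bidirectional fitting versus DMSO.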

[15] = read-out: adenosine kinase (ADK) gene, ADK (gene 132); experiment: LTEA_HepaRG_ADK: Life Technologies and Expression Analysis (LTEA) Assay for adenosine kinase (ADK) gene using HepaRG (AID 2283471)
In short: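 Following 48 h exposure of HepaRG cells in 0.5% DMSO (top concentration 100 uM, duplicate wells), ADK mRNA induction or suppression was measured by qRT-PCR, normalised to ACTB/GAPDH/POLR2A, and fitted bidirectionally relative to vehicle.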

[16] = read-out: Alpha-fetoprotein (AFP) gene, AFP (gene 174); experiment: LTEA_HepaRG_AFP: Life Technologies and Expression Analysis (LTEA) Assay for Alpha-fetoprotein (AFP) gene using HepaRG (AID 2283472)
In short: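 AFP transcript measured by TaqMan qRT-PCR with three housekeeping genes for normalization, after 48 h chemical treatment of HepaRG cells (top 100 uM, half-log steps, 0.5% DMSO). Gain or loss fitted against vehicle.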

[17] = read-out: BCL2L11 (gene 10018); experiment: LTEA_HepaRG_BCL2L11: Life Technologies and Expression Analysis (LTEA) Assay for Bcl-2 (BCL2L11) gene using HepaRG (AID 2283473)
In short: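 Read-out is BCL2L11 transcript level by qRT-PCR, normalized to three housekeeping genes and fitted bidirectionally against 0.5% DMSO vehicle. HepaRG cells received chemicals for 48 h in serum-free induction medium, 100 uM down in half-log dilutions.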

[18] = read-out: Apolipoprotein A-V (APOA5) gene, APOA5 (gene 116519); experiment: LTEA_HepaRG_APOA5: Life Technologies and Expression Analysis (LTEA) Assay for Apolipoprotein A-V (APOA5) gene using HepaRG (AID 2283474)
In short: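 Readout is APOA5 transcript level by qRT-PCR on Fluidigm dynamic arrays, normalized to three housekeeping genes. HepaRG cultures received chemicals for 48 h at up to 100 uM (half-log steps, 0.5% DMSO), with gain or loss scored relative to DMSO.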

[19] = read-out: Apoptosis regulator Bcl-2 (Homo sapiens) (UniProt P10415); experiment: LTEA_HepaRG_BCL2: Life Technologies and Expression Analysis (LTEA) Assay for Bcl-2 gene using HepaRG (AID 2283475)
In short: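 qRT-PCR of BCL2 transcript, normalized to three housekeeping genes (ACTB, GAPDH, POLR2A), after 48 h chemical exposure of HepaRG cells; concentrations top 100 uM with half-log dilutions, 0.5% DMSO vehicle, duplicates; changes up or down fitted relative to vehicle.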

Apoptosis regulator Bcl-2 (Homo sapiens), sequence (P10415 whole entry, looked up): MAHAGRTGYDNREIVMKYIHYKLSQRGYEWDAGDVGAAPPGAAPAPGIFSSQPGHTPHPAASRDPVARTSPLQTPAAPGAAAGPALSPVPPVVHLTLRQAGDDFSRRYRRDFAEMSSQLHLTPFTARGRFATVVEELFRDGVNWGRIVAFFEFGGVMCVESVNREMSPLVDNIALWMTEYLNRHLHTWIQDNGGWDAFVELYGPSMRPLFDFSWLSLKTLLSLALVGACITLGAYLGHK
Broad substrate specificity ATP-binding cassette transporter ABCG2 (Homo sapiens), sequence (Q9UNQ0 whole entry, looked up): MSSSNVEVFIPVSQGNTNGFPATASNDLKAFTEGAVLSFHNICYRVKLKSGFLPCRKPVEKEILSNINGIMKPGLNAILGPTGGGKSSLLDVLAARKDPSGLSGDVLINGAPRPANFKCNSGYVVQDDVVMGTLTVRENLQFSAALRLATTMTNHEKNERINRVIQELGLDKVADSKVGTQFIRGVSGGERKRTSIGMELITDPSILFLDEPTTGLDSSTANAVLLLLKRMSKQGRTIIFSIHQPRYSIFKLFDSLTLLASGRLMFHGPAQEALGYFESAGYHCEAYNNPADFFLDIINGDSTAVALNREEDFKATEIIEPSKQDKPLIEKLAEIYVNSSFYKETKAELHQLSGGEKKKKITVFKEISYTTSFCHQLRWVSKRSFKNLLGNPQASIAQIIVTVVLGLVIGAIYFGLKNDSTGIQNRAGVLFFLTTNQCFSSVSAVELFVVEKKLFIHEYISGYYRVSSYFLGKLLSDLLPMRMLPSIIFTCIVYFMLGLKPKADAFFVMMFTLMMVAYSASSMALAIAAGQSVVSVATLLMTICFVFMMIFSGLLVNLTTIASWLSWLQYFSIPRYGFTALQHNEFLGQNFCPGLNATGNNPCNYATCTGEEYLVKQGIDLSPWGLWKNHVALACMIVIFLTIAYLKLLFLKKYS

Compound: COC(=O)c1ccccc1C(=O)OC
- outcome [1]: inactive
- outcome [2]: inactive
- outcome [3]: inactive
- outcome [4]: inactive
- outcome [5]: inactive
- outcome [6]: inactive
- outcome [7]: inactive
- outcome [8]: inactive
- outcome [9]: inactive
- outcome [10]: inactive
- outcome [11]: inactive
- outcome [12]: inactive
- outcome [13]: inactive
- outcome [14]: inactive
- outcome [15]: inactive
- outcome [16]: inactive
- outcome [17]: inactive
- outcome [18]: inactive
- outcome [19]: inactive

Compound: CCOP(=S)(OCC)SCn1c(=O)oc2cc(Cl)ccc21
- outcome [1]: inactive
- outcome [2]: inactive
- outcome [3]: inactive
- outcome [4]: inactive
- outcome [5]: inactive
- outcome [6]: inactive
- outcome [7]: inactive
- outcome [8]: inactive
- outcome [9]: inactive
- outcome [10]: inactive
- outcome [11]: inactive
- outcome [12]: inactive
- outcome [13]: inactive
- outcome [14]: inactive
- outcome [15]: inactive
- outcome [16]: inactive
- outcome [17]: inactive
- outcome [18]: inactive
- outcome [19]: inactive

Compound: CC1COC(Cn2cncn2)(c2ccc(Oc3ccc(Cl)cc3)cc2Cl)O1 (centres undefined)
- AC50 [1]: 30 µM (active)
- AC50 [2]: 12 µM (active)
- AC50 [3]: 79.2 µM (active)
- AC50 [4]: 81.4 µM (active)
- AC50 [5]: 9.92 µM (active)
- outcome [6]: inactive
- AC50 [7]: 11.2 µM (active)
- AC50 [8]: 34.4 µM (active)
- AC50 [9]: 12.6 µM (active)
- AC50 [10]: 86.7 µM (active)
- AC50 [11]: 50 µM (active)
- AC50 [12]: 10.9 µM (active)
- outcome [13]: inactive
- AC50 [14]: 13 µM (active)
- outcome [15]: inactive
- AC50 [16]: 11 µM (active)
- outcome [17]: inactive
- AC50 [18]: 12.8 µM (active)
- AC50 [19]: 12.8 µM (active)

Compound: N#Cc1nn(-c2c(Cl)cc(C(F)(F)F)cc2Cl)c(N)c1S(=O)C(F)(F)F (centres undefined)
- AC50 [1]: 87.4 µM (active)
- AC50 [2]: 74.2 µM (active)
- outcome [3]: inactive
- AC50 [4]: 11.4 µM (active)
- AC50 [5]: 90.7 µM (active)
- outcome [6]: inactive
- AC50 [7]: 27.8 µM (active)
- outcome [8]: inactive
- AC50 [9]: 23.5 µM (active)
- outcome [10]: inactive
- AC50 [11]: 50.2 µM (active)
- AC50 [12]: 11.5 µM (active)
- outcome [13]: inactive
- AC50 [14]: 32.6 µM (active)
- outcome [15]: inactive
- AC50 [16]: 15.9 µM (active)
- outcome [17]: inactive
- AC50 [18]: 54.4 µM (active)
- AC50 [19]: 34.6 µM (active)

Compound: COC(=O)N(OC)c1ccccc1COc1ccn(-c2ccc(Cl)cc2)n1
- AC50 [1]: 50 µM (active)
- AC50 [2]: 60 µM (active)
- outcome [3]: inactive
- AC50 [4]: 11.6 µM (active)
- outcome [5]: inactive
- outcome [6]: inactive
- AC50 [7]: 38.4 µM (active)
- outcome [8]: inactive
- AC50 [9]: 25 µM (active)
- outcome [10]: inactive
- AC50 [11]: 77.8 µM (active)
- outcome [12]: inactive
- outcome [13]: inactive
- AC50 [14]: 66.7 µM (active)
- AC50 [15]: 77.8 µM (active)
- AC50 [16]: 24.9 µM (active)
- AC50 [17]: 20.5 µM (active)
- AC50 [18]: 3.56 µM (active)
- AC50 [19]: 89.9 µM (active)

Compound: COc1cnc(OC)n2nc(NS(=O)(=O)c3c(OCC(F)F)cccc3C(F)(F)F)nc12
- outcome [1]: inactive
- outcome [2]: inactive
- outcome [3]: inactive
- AC50 [4]: 23.3 µM (active)
- outcome [5]: inactive
- outcome [6]: inactive
- outcome [7]: inactive
- outcome [8]: inactive
- outcome [9]: inactive
- outcome [10]: inactive
- outcome [11]: inactive
- outcome [12]: inactive
- outcome [13]: inactive
- outcome [14]: inactive
- outcome [15]: inactive
- AC50 [16]: 50 µM (active)
- outcome [17]: inactive
- outcome [18]: inactive
- outcome [19]: inactive
